Source: ChEMBL document CHEMBL4513216, “Probing the Open Global Health Chemical Diversity Library for Multistage-Active Starting Points for Next-Generation Antimalarials” (ACS Infect Dis, 2020)
Out of some 69,000 compounds screened, about 8,600 (12%) showed an effect of 50% or more. What follows is part of a selection rich in strong results, with near analogues and random picks from the rest.

Tested on: Plasmodium berghei
Test: Screen against P. berghei liver stage (PbLuc), transformed with Luciferase, at 10uM
Format: functional, HepG2
Conditions: tested at 10 uM

**Q.** With `CC1CN(C(=O)c2ccn(C)c(=O)c2)c2ccccc2NC1=O` (stereo not given) as the compound, how does the INHIBITION read?
**A.** -24%

**Q.** How did the INHIBITION turn out when `CN(Cc1ccc(C#N)cc1)c1ncc(C(N)=O)cc1Cl` was run?
**A.** 65.4%

**Q.** For `CCn1ccc(C(=O)N2CCOC(c3nc(-c4cccs4)no3)C2)n1` (stereo not given), which INHIBITION is on record?
**A.** 42.6%

**Q.** With `CN(C)C(=O)[C@H]1C[C@@H]2CCN(C3CCOCC3)C[C@@H]2O1` as the compound, how does the INHIBITION read?
**A.** -0.371%

**Q.** `CNC(=O)CN1CCCC12CCN(C(=O)c1cccc(F)c1)CC2` was tested. Which INHIBITION did it give?
**A.** 14.9%

**Q.** How did the INHIBITION turn out when `c1ccc(CN2CCCC2)c(CNc2cncc3nnnn23)c1` was run?
**A.** -14.3%

**Q.** For `CC(C)O[C@H]1CN(C(=O)CCN2CCCCO2)C[C@@H]1O`, which INHIBITION is on record?
**A.** 57.6%

**Q.** `O=C(NC1CC1)C1CCc2nnc(-c3cccc(C(F)(F)F)c3)n21` (stereo not given) was tested. Which INHIBITION did it give?
**A.** 17.6%

**Q.** Which INHIBITION does the source give for `CN(Cc1ccsc1)C(=O)CN1CCOC(Cn2cccn2)C1` (stereo not given) here?
**A.** 33%

**Q.** For `CCc1noc(CN(C)C(=O)c2ccnc(OC3CCC3)c2)n1`, which INHIBITION is on record?
**A.** 55.4%

**Q.** With `CC(NC(=O)N(C)C1CC1)c1ccc(Oc2cccnc2)c(F)c1` (stereo not given) as the compound, how does the INHIBITION read?
**A.** 37.4%

**Q.** With `Cc1cccc2c1nc1n2[C@@H](CNC(=O)c2ccccn2)COC1` as the compound, how does the INHIBITION read?
**A.** 37.4%

**Q.** How did the INHIBITION turn out when `CN(C(=O)CCC(F)(F)F)c1cccc2ncccc12` was run?
**A.** 71.4%

**Q.** With `CC(C)C(O)CNC(=O)CCCc1ccccn1` (stereo not given) as the compound, how does the INHIBITION read?
**A.** 15.5%

**Q.** How did the INHIBITION turn out when `COc1ccccc1CN1CCCC(Cc2nccnc2N)C1` (stereo not given) was run?
**A.** 21.1%

**Q.** Which INHIBITION does the source give for `COCCN1CC[C@H]2OCC[C@@H](C(=O)N3CCCO3)[C@H]2C1` here?
**A.** 1.9%

**Q.** `CC(C)(C)OC(=O)N1CCCc2ccc(NCc3cc[nH]c3)cc21` was tested. Which INHIBITION did it give?
**A.** 92.1%

**Q.** `CCCc1nc(CN2CCCC2c2cnn(C)c2)cs1` (stereo not given) was tested. Which INHIBITION did it give?
**A.** -32%

**Q.** With `Cc1cc(C(=O)NCc2cccn2C)nn1C` as the compound, how does the INHIBITION read?
**A.** 9.55%

**Q.** With `Cc1nc(C(C)C)sc1C(=O)N1CCN(C2CCSCC2)CC1` as the compound, how does the INHIBITION read?
**A.** -21.3%

**Q.** Which INHIBITION does the source give for `Cc1cnn(CC2CCN(CC(O)c3ccccc3F)CC2)c1` (stereo not given) here?
**A.** -30.8%

**Q.** `c1ccc(Cc2cncc(C3CCCN3C3CCOCC3)n2)cc1` (stereo not given) was tested. Which INHIBITION did it give?
**A.** 10.175%

**Q.** Which INHIBITION does the source give for `O=C(c1cnccn1)N1CCCC2(CCN(c3ncccn3)C2)C1` (stereo not given) here?
**A.** 9.63%

**Q.** Which INHIBITION does the source give for `CCO[C@@H]1CO[C@@]2(CCCN(S(=O)(=O)c3cccnc3)C2)C1` here?
**A.** 30.7%

**Q.** `CCC(Nc1nc(CCN)nc2ccccc12)c1cccs1` (stereo not given) was tested. Which INHIBITION did it give?
**A.** 51.1%

**Q.** Which INHIBITION does the source give for `O=C(CN1CC(n2cccn2)C1)NCCCN1CCCC1=O` here?
**A.** 28.8%

**Q.** With `CC(C)c1n[nH]c(C2CN(C(=O)COc3ccc(F)cc3)CCO2)n1` (stereo not given) as the compound, how does the INHIBITION read?
**A.** 8.41%

**Q.** How did the INHIBITION turn out when `CCC1c2cccn2CCN1C(=O)c1cc(OC)nc(OC)n1` (stereo not given) was run?
**A.** 19.7%

**Q.** For `CC(Nc1nc2c(cnn2C)c(=O)[nH]1)c1ccccn1` (stereo not given), which INHIBITION is on record?
**A.** 30.9%

**Q.** How did the INHIBITION turn out when `CS(=O)(=O)CCOCCNc1ccc(Br)cn1` was run?
**A.** -3.08%

**Q.** How did the INHIBITION turn out when `CCOC(=O)c1sc(NC(=O)C(C)(C)C)c(C#N)c1C` was run?
**A.** -43.6%

**Q.** `O=C(O)Cc1cccc(-n2ccnc2-c2ccc(F)c(Cl)c2)c1` was tested. Which INHIBITION did it give?
**A.** -10.5%

**Q.** Which INHIBITION does the source give for `COC(C)c1cccc(NC(=O)N(CCC#N)Cc2ccccn2)c1` (stereo not given) here?
**A.** 27.8%

**Q.** How did the INHIBITION turn out when `Cc1cccc(CN2CCOCC2c2[nH]ncc2C)n1` (stereo not given) was run?
**A.** 31.9%

**Q.** How did the INHIBITION turn out when `CS(=O)(=O)N1Cc2nccn2CC(CNC(=O)c2cccnc2)C1` (stereo not given) was run?
**A.** 2.79%

**Q.** For `COc1cc(CNC(C)Cn2cccn2)cc(Cl)c1OC` (stereo not given), which INHIBITION is on record?
**A.** -3.7%

**Q.** How did the INHIBITION turn out when `Cc1ccc([C@@H]2CN(S(=O)(=O)Cc3ccccc3)C[C@H]2N(C)C)cc1` was run?
**A.** 55.2%

**Q.** `Cc1cccnc1CN1CCN(C(=O)c2ccn(C(C)(C)C)c2)CC1` was tested. Which INHIBITION did it give?
**A.** 45%

**Q.** With `Cc1noc(C)c1CN1CCc2nn(C(C)C)c(=O)cc2C1` as the compound, how does the INHIBITION read?
**A.** 54.4%

**Q.** For `Clc1snnc1CN1CCCC1Cn1cncn1` (stereo not given), which INHIBITION is on record?
**A.** -11.4%

**Q.** With `CCCN1CCc2nc(N3CCOCC3)nc(NC(C)C)c2C1` as the compound, how does the INHIBITION read?
**A.** 69.3%

**Q.** Which INHIBITION does the source give for `CC(=O)NCC(=O)N1Cc2nccn2CC(CN(C)C(C)C)C1` (stereo not given) here?
**A.** 5.44%

**Q.** Which INHIBITION does the source give for `Cc1nc(CN2CCCC(CCc3ccccc3F)C2)c[nH]1` (stereo not given) here?
**A.** 57.6%

**Q.** With `COc1ccc(F)c(F)c1C(=O)N1C[C@@H](CN(C)CCO)[C@@H](CO)C1` as the compound, how does the INHIBITION read?
**A.** -1.38%

**Q.** `COC(=O)CC(C1=Cc2ccccc2OC1)c1oc(C)cc(=O)c1O` (stereo not given) was tested. Which INHIBITION did it give?
**A.** 11.6%

**Q.** `Cc1nc(C)n(CC2CCCN2Cc2nc(C)c3ccccc3n2)n1` (stereo not given) was tested. Which INHIBITION did it give?
**A.** 17.4%

**Q.** `CCc1nc(C2CCCN2C(=O)c2ccc3c(c2)nnn3C)no1` (stereo not given) was tested. Which INHIBITION did it give?
**A.** 62.6%

**Q.** With `CNC(=O)CS(=O)(=O)C1CCN(S(=O)(=O)c2ccccc2Cl)CC1` as the compound, how does the INHIBITION read?
**A.** 25.8%

**Q.** How did the INHIBITION turn out when `Cc1cc(CN2CCN(C(C)C)C(CCO)C2)[nH]n1` (stereo not given) was run?
**A.** 15.5%

**Q.** How did the INHIBITION turn out when `CS(=O)(=O)N1CCO[C@@H]2CN(C(=O)Cc3cccs3)CC[C@@H]2C1` was run?
**A.** 16.8%

**Q.** With `Cc1ccc(-c2ncc(C(=O)N3CCCN4CCC[C@H]4C3)c(O)n2)cc1` as the compound, how does the INHIBITION read?
**A.** 15.2%

**Q.** With `CNC(=O)[C@@H]1COC[C@H]2CN(C(=O)COc3ccccc3)C[C@H]21` as the compound, how does the INHIBITION read?
**A.** 63%

**Q.** `CCS(=O)(=O)NC(CCSC)C(=O)Nc1cc(F)ccc1C` (stereo not given) was tested. Which INHIBITION did it give?
**A.** 67.1%

**Q.** How did the INHIBITION turn out when `c1cn2c(n1)CN(C1CCOCC1)CC(CN1CCCC1)C2` (stereo not given) was run?
**A.** 29%

**Q.** For `CC(=O)Nc1ccc(-c2cn(CCn3c(C)cc(C)nc3=O)nn2)cc1`, which INHIBITION is on record?
**A.** -31.1%

**Q.** `CN(C)CCN(C)S(=O)(=O)CC1CCOCC1` was tested. Which INHIBITION did it give?
**A.** 30.2%

**Q.** For `CS(=O)(=O)N1CC[C@H]2O[C@H](C(=O)NCCc3ccccn3)CC[C@H]21`, which INHIBITION is on record?
**A.** 54.7%

**Q.** How did the INHIBITION turn out when `Cc1ccc2cccc(Oc3nc(C)c(C(=O)O)s3)c2n1` was run?
**A.** 12.7%

**Q.** How did the INHIBITION turn out when `CCc1c(C(=O)NCC2CCS(=O)(=O)C2)cnn1-c1ccccc1` (stereo not given) was run?
**A.** 4.71%

**Q.** Which INHIBITION does the source give for `O=C(NCCc1ccc(Cl)s1)NCc1nnc2n1CCCC2` here?
**A.** 21%

**Q.** For `O=C(c1cccc(F)c1)N1CCc2ncc(Cn3cccn3)n2CC1`, which INHIBITION is on record?
**A.** 3.58%

**Q.** Which INHIBITION does the source give for `O=C(CCn1ccc2ccccc21)N1CCN(Cc2cccnc2)CC1` here?
**A.** 64.9%

**Q.** For `Cc1cc2nc(C(C)C)cc(NCCNc3ncccc3C)n2n1`, which INHIBITION is on record?
**A.** 64.2%

**Q.** `CCOCC1CN(Cc2ccsc2)Cc2cnn(C)c21` (stereo not given) was tested. Which INHIBITION did it give?
**A.** 36.2%

**Q.** `N#Cc1cccnc1Oc1cc(F)c(CN2CCCC2)c(Cl)c1` was tested. Which INHIBITION did it give?
**A.** 11.4%

**Q.** `Cc1ccc(-c2nc(C3CCN(C(=O)c4cnn(C)c4)CC3)no2)cn1` was tested. Which INHIBITION did it give?
**A.** 30.5%

**Q.** Which INHIBITION does the source give for `CNc1ccc(CC2CCCN(C(=O)c3cccc(C)n3)C2)nn1` (stereo not given) here?
**A.** 45.6%

**Q.** Which INHIBITION does the source give for `O=C(Cc1ccccn1)N1CCC(c2noc(-c3ccncc3)n2)CC1` here?
**A.** -8.12%

**Q.** `CC(=O)NCC(=O)N1CCC(c2cncc(Oc3cccnc3)n2)CC1` was tested. Which INHIBITION did it give?
**A.** 9.93%

**Q.** With `CN1CCC(N(CCc2ccccc2)C(=O)c2ccc(CO)cc2)CC1` as the compound, how does the INHIBITION read?
**A.** 25.2%

**Q.** `Cc1ccc(CN(CCN(C)C)C(=O)Nc2cnn(C)c2)s1` was tested. Which INHIBITION did it give?
**A.** 46.4%

**Q.** `CN1CCOCC12CCN(C(=O)C1CCC1)CC2` was tested. Which INHIBITION did it give?
**A.** 22.3%

**Q.** `CSCc1cc(F)ccc1CNC(=O)N1CCOCC1` was tested. Which INHIBITION did it give?
**A.** 13.1%

**Q.** How did the INHIBITION turn out when `CN1CCN(c2ccc(NC(=O)c3cccs3)c(C(F)(F)F)c2)CC1` was run?
**A.** -29%

**Q.** Which INHIBITION does the source give for `Cc1cc(C)n(CCCNC(=O)C(C)NC(=O)CC2CCCCC2)n1` (stereo not given) here?
**A.** -7.98%
